Here are results for four compounds from PubChem BioAssay.

The structures appear in SMILES notation. Activity calls are given as the source filed them. Rule as the data show it, unless noted: active = parasite load remaining mostly below about 12% (no sharp cut-off); inactive = mostly above about 10%.

Assay [1] is described as follows: P. berghei load reduction in hepatocytes – cell-based, HepG2, luciferase luminescence, HepG2 viability, primary screen (AID 624349).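 Also: 100% = mean of DMSO negative control wells on the same plate.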 To be noted: P. berghei liver stage in HepG2, luciferase luminescence, concentration not given here; parasite load remaining: stronger effect = lower value; viability: measured here: HepG2 viability without parasites.
Assay [2] can be described thus: viability loss with induced miR-34 in A549 – imaging, A549 dox-inducible miR-34, nuclei and caspase counts, primary screen (AID 1347080;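 active = compounds whose cell count with miR-34 switched on is under 0.7 times the count with it off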). The conditions noted are these: A549 miR-34 inducible, Hoechst nuclei count, 48 h.
Assay [3] is described as follows: MELAS cybrid and Rieske KO viability enhancers – cell-based, MELAS cybrids, Rieske KO mouse fibroblasts, CellTiter-Glo, primary screen (AID 1508586;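 active = mean z-score across replicates of 1.96 or higher in either the MELAS or the Rieske mutant cell line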;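 also: z relative to plate mean and SD of compound and empty wells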). The conditions noted are these: low glucose. For orientation: In ATP-based viability assays light output follows the ATP content of the culture.
A short description of assay [4]: galactose survival enhancers in mitochondrial complex I cybrids – cell-based, galactose medium, ATP luminescence, primary screen (AID 1645843;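 active = z-score of at least 1.8 in each of two replicates, scored against plate mean and spread of sample wells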;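 also: positive z means more ATP and so rescue of galactose-driven cybrid death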). To be noted: complex I mutant cybrid cells, 72 h, stronger effect = higher value.
A short description of assay [5]: compounds altering viability of human ES cells (AID 493140; call rule not given here;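 also: cells exposed to compounds for four days before counting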). To be noted: human embryonic stem cell survival screen; stronger effect = higher value.
[6] abbreviates: stronger effect = lower value, cell number ratio, induced over uninduced.
The mark [7] stands for this setting: measured here: relative caspase fold change +Dox/-Dox.
Where [8] appears, read: measured here: total cells with miR-34 induction, stronger effect = lower value.
Setting [9] is: measured here: total cells without miR-34 induction.
Setting [10] is: MELAS cybrid survival, CellTiter-Glo 48 h, stronger effect = higher value.
The mark [11] stands for this setting: Rieske KO mouse fibroblast survival, CellTiter-Glo 72 h.

With `CC[C@@H]1OC(=O)C[C@H](O)[C@@H](C)[C@@H](O[C@@H]2O[C@H](C)[C@@H](O[C@H]3C[C@@](C)(O)[C@@H](O)[C@H](C)O3)[C@H](N(C)C)[C@H]2O)[C@@H](C=O)C[C@@H](C)C(=O)/C=C/C(C)=C\[C@@H]1CO[C@H]1O[C@@H](C)[C@H](O)[C@H](OC)[C@@H]1OC`, in assay [1], the parasite load remaining is 27.3% (inactive). In assay [1], the viability is 67%. In addition, the fold change in assay [2] (setting [6]) is 0.839 (inactive); in assay [2] (setting [7]), 1.48. The cell count in assay [2] (setting [8]) stood at 9360; in assay [2] (setting [9]), 11200. Also, the figures for the z-score in assay [3] (setting [10]), in assay [3] (setting [11]) and in assay [4] were 0.258 (inactive), -0.691 and 0.54 (inactive), respectively.
As for `COc1ccc(C(=O)/C(Br)=C\C(=O)O)cc1`, the parasite load remaining in assay [1] was 25.4% (inactive). Further, in assay [1], the viability was 107%. Also, the fold change in assay [2] (setting [6]) was 0.888 (inactive); in assay [2] (setting [7]), 1.39. The results for the cell count in assay [2] (setting [8]) and in assay [2] (setting [9]) were 9940 and 11200, respectively. Besides, the results for the z-score in assay [3] (setting [10]), in assay [3] (setting [11]) and in assay [4] were -0.188 (inactive), -0.289 and -0.925 (inactive), respectively.
For `Cc1c(N)nc([C@H](CC(N)=O)NC[C@H](N)C(N)=O)nc1C(=O)N[C@@H](C(=O)N[C@H](C)[C@@H](O)[C@H](C)C(=O)N[C@@H](C(=O)NCCc1nc(-c2ncc(C(=O)NCCC[S+](C)C)s2)cs1)[C@@H](C)O)[C@@H](O[C@@H]1O[C@@H](CO)[C@@H](O)[C@H](O)[C@@H]1O[C@@H]1O[C@H](CO)[C@@H](O)[C@@H](OC(N)=O)[C@@H]1O)c1cnc[nH]1`, the parasite load remaining in assay [1] was 89.5% (inactive). Besides, the viability in assay [1] is 111%. The fold change in assay [2] (setting [6]) was 0.865 (inactive); in assay [2] (setting [7]) it was 1.1. Further, the cell count in assay [2] (setting [8]) was 4410; in assay [2] (setting [9]), 5100. Moreover, the z-score in assay [3] (setting [10]) is -1.31 (inactive); in assay [3] (setting [11]) it was -1.18; in assay [4], -1.23 (inactive).
`CC(C)(C)NC[C@@H](O)COc1cccc2c1CCCC2=O`: the survival in assay [5] was 6.25 (inactive). In addition, the parasite load remaining in assay [1] was 94.5% (inactive). Besides, the viability in assay [1] amounted to 97%. In addition, the fold change is 0.911 (inactive) in assay [2] (setting [6]) and 1.14 in assay [2] (setting [7]). In addition, the cell count in assay [2] (setting [8]) was determined as 9750; in assay [2] (setting [9]) it was 10700. Moreover, the z-score is 0.547 (inactive) in assay [3] (setting [10]) and 0.0254 in assay [3] (setting [11]).

For orientation: viability means a read-out of living cells in per cent, often relative to untreated cells.
